# Measured values taken from PubChem BioAssay (EPA / NIEHS).
# Results filed as inconclusive are left out. Active and inactive are the calls of the source. The calls were made as follows: active = hit-call score of the fitted dose curve at least 0.9, where 1 is the maximum; inconclusive = response in the unintended direction; inactive = score below 0.9.
# Assays:
# [1] = TOX21_p53_BLA_p2_viability: Viability Assessment in the Tox21 HCT-116 p53 Agonism Beta-lactamase Assay, Phase 2 (AID 2283591);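 also: actives lower the ATP signal meaning cytotoxicity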
# Summary of the method: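 HCT116 p53-bla cells, 4000/well, dosed after 5 h plating (217-fold dilution of DMSO stocks) and incubated 16 h at 37C. Viability taken as cellular ATP by CellTiter-Glo luminescence after 30 min RT; signal loss marks cytotoxicity.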
# [2] = target: Cellular tumor antigen p53 (Homo sapiens) (UniProt P04637); assay: TOX21_p53_BLA_p2_ratio: Tox21 HCT-116 p53 Agonism Beta-lactamase Assay, Ratio, Phase 2 (AID 2283592)
# Summary of the method: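 An inducible beta-lactamase reporter in HCT116 cells signals p53 pathway activation. After 16 h chemical exposure at 37C, cells load CCF4-AM substrate for 2 h at room temperature; activity is the cleaved/uncleaved emission ratio relative to DMSO.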
# [3] = target: Cellular tumor antigen p53 (Homo sapiens) (UniProt P04637); assay: TOX21_p53_BLA_p3_ratio: Tox21 HCT-116 p53 Agonism Beta-lactamase Assay, Ratio, Phase 3 (AID 2283596)
# Summary of the method: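 HCT116 p53-bla cells (4000/well) given compound in DMSO (217-fold dilution) after 5 h, incubated 16 h at 37C. CCF4-AM substrate 2 h at room temperature; 460/530 nm emission ratio, gain fitted against DMSO.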
# [4] = TOX21_p53_BLA_p4_viability: Viability Assessment in the Tox21 HCT-116 p53 Agonism Beta-lactamase Assay, Phase 4 (AID 2283597);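 also: hits lower the luminescence signal meaning cytotoxicity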
# Summary of the method: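 Compound exposure of HCT116 cells lasts 16 h at 37C, 5% CO2, with DMSO stocks diluted 217-fold. Cellular ATP is then quantified by CellTiter-Glo luminescence after 30 min at room temperature.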
# [5] = target: Cellular tumor antigen p53 (Homo sapiens) (UniProt P04637); assay: TOX21_p53_BLA_p5_ratio: Tox21 HCT-116 p53 Agonism Beta-lactamase Assay, Ratio, Phase 5 (AID 2283599)
# Summary of the method: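 HCT-116 p53-bla cells (4000/well) plated 5 h, dosed with compound (217-fold DMSO dilution) for 16 h at 37 C; CCF4-AM substrate 2 h at room temperature. Activity is the 460/530 nm emission ratio (405 nm excitation), fitted in gain-of-signal direction versus DMSO.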
# [6] = target: Cellular tumor antigen p53 (Homo sapiens) (UniProt P04637); assay: TOX21_p53_BLA_p4_ratio: Tox21 HCT-116 p53 Agonism Beta-lactamase Assay, Ratio, Phase 4 (AID 2283601)
# Summary of the method: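 HCT-116 p53 beta-lactamase reporter cells (4000/well) preincubated 5 h, then compound (217-fold dilution of DMSO stock) for 16 h at 37C. CCF4-AM substrate added 2 h at room temperature; 460/530 nm emission ratio fitted upward versus DMSO.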
# [7] = TOX21_p53_BLA_p5_viability: Viability Assessment in the Tox21 HCT-116 p53 Agonism Beta-lactamase Assay, Phase 5 (AID 2283600)
# Summary of the method: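 Counter-readout for cytotoxicity: ATP-dependent luminescence from CellTiter-Glo, read in the beta-lactamase wells after 30 min at RT, following a 16 h compound exposure at 37C.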
# Sequence of Cellular tumor antigen p53 (Homo sapiens) (P04637 whole entry, looked up): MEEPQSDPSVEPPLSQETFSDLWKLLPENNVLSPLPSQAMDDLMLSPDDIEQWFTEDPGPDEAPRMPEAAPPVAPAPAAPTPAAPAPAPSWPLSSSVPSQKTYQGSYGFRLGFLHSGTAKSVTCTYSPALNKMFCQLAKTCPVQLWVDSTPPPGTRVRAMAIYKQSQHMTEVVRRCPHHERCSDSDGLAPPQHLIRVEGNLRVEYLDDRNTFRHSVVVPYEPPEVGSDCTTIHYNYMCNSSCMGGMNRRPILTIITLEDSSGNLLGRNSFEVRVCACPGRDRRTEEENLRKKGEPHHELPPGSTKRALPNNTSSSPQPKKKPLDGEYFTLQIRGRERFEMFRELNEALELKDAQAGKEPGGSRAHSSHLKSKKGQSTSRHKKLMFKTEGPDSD
smiles,measurement,setting,value
NC(=O)c1cc[n+](CC2=C(C(=O)O)N3C(=O)[C@@H](NC(=O)[C@@H](c4ccccc4)S(=O)(=O)[O-])[C@H]3SC2)cc1,outcome,[1],inactive
same,outcome,[2],inactive
same,outcome,[3],inactive
same,outcome,[4],inactive
same,outcome,[5],inactive
same,outcome,[6],inactive
C[C@@H](O)[C@H]1C(=O)N2C(C(=O)O)=C(S[C@@H]3CN[C@H](C(=O)N(C)C)C3)[C@H](C)[C@H]12,outcome,[1],inactive
same,outcome,[2],inactive
same,outcome,[3],inactive
same,outcome,[4],inactive
same,outcome,[7],inactive
same,outcome,[6],inactive
CNCC[C@@H](Oc1ccccc1C)c1ccccc1,outcome,[1],inactive
same,outcome,[2],inactive
same,outcome,[3],inactive
same,outcome,[4],inactive
same,outcome,[5],inactive
same,outcome,[6],inactive
CC(C)(O)C(=O)O,outcome,[1],inactive
same,outcome,[2],inactive
same,outcome,[3],inactive
same,outcome,[4],inactive
same,outcome,[5],inactive
same,outcome,[6],inactive
C=CCOc1ccc(CC(=O)O)cc1Cl,outcome,[1],inactive
same,outcome,[2],inactive
same,outcome,[3],inactive
same,outcome,[4],inactive
same,outcome,[7],inactive
same,outcome,[6],inactive
C1CCC2OC2C1 (configuration not stated),outcome,[1],inactive
same,outcome,[2],inactive
same,outcome,[3],inactive
same,outcome,[4],inactive
same,outcome,[7],inactive
same,outcome,[6],inactive
CC(C)(C)NCCNC(C)(C)C,outcome,[1],inactive
same,outcome,[2],inactive
same,outcome,[3],inactive
same,outcome,[4],inactive
same,outcome,[7],inactive
same,outcome,[6],inactive
COS(=O)(=O)C(F)(F)F,outcome,[1],inactive
same,outcome,[2],inactive
same,outcome,[3],inactive
same,outcome,[4],inactive
same,outcome,[7],inactive
same,outcome,[6],inactive
Nc1ccc(S(=O)(=O)Nc2ccnn2-c2ccccc2)cc1,outcome,[1],inactive
same,outcome,[2],inactive
same,outcome,[3],inactive
same,outcome,[4],inactive
same,outcome,[6],inactive
O=c1[nH]c2cc(C(F)(F)F)c(N3CCOCC3)cc2n(CP(=O)(O)O)c1=O,outcome,[1],inactive
same,outcome,[2],inactive
same,outcome,[3],inactive
same,outcome,[4],inactive
same,outcome,[6],inactive
O=C(O)c1ccccc1OP(=O)(O)O,outcome,[1],inactive
same,outcome,[2],inactive
same,outcome,[3],inactive
same,outcome,[4],inactive
same,outcome,[6],inactive
CC[N+](C)(C)Cc1ccccc1Br,outcome,[1],inactive
same,outcome,[2],inactive
same,outcome,[3],inactive
same,outcome,[5],inactive
same,outcome,[7],inactive
same,outcome,[6],inactive
CC1CCc2c(N3CCC(O)CC3)c(F)cc3c(=O)c(C(=O)O)cn1c23 (configuration not stated),outcome,[1],inactive
same,outcome,[2],inactive
same,outcome,[3],inactive
same,outcome,[4],inactive
same,outcome,[6],inactive
N#C/C(=C1\SCC(c2ccccc2Cl)S1)n1ccnc1 (configuration not stated),outcome,[1],inactive
same,outcome,[2],inactive
same,outcome,[3],inactive
same,outcome,[4],inactive
same,outcome,[6],inactive
CCCCC,outcome,[1],inactive
same,outcome,[2],inactive
same,outcome,[3],inactive
same,outcome,[5],inactive
same,outcome,[7],inactive
same,outcome,[6],inactive
C[C@@H]1C[C@H]2[C@@H]3CCC4=CC(=O)C=C[C@]4(C)[C@@]3(F)[C@@H](O)C[C@]2(C)[C@@]1(O)C(=O)COC(=O)c1cccc(S(=O)(=O)O)c1,outcome,[1],inactive
same,outcome,[2],inactive
same,outcome,[3],inactive
same,outcome,[5],inactive
CCC(=O)OC(=O)CC,outcome,[1],inactive
same,outcome,[2],inactive
same,outcome,[3],inactive
same,outcome,[5],inactive
same,outcome,[7],inactive
same,outcome,[6],inactive
CCCCCCCCCCCCCCCC(=O)OC[C@@H](COP(=O)([O-])OCC[N+](C)(C)C)OC(=O)CCCCCCCCCCCCCCC,outcome,[1],inactive
same,outcome,[2],inactive
same,outcome,[3],inactive
same,outcome,[4],inactive
same,outcome,[6],inactive
Cc1c(NC(=O)c2cccnc2)c(=O)n(-c2ccccc2)n1C,outcome,[1],inactive
same,outcome,[2],inactive
same,outcome,[3],inactive
same,outcome,[5],inactive
same,outcome,[7],inactive
O=C(O)c1cc(O)c2c(c1)[C@H]([C@H]1c3cc(C(=O)O)cc(O)c3C(=O)c3c(O[C@@H]4O[C@H](CO)[C@@H](O)[C@H](O)[C@H]4O)cccc31)c1cccc(O[C@@H]3O[C@H](CO)[C@@H](O)[C@H](O)[C@H]3O)c1C2=O,outcome,[1],inactive
same,outcome,[2],inactive
same,outcome,[3],inactive
same,outcome,[5],inactive
same,outcome,[7],inactive
same,outcome,[6],inactive
CCCCS,outcome,[1],inactive
same,outcome,[2],inactive
same,outcome,[3],inactive
same,outcome,[5],inactive
same,outcome,[7],inactive
COc1cc(NS(=O)(=O)c2ccc(N)cc2)ncn1,outcome,[1],inactive
same,outcome,[2],inactive
same,outcome,[3],inactive
same,outcome,[5],inactive
same,outcome,[7],inactive
same,outcome,[6],inactive
NC(CSCC(=O)O)C(=O)O (configuration not stated),outcome,[1],inactive
same,outcome,[2],inactive
same,outcome,[3],inactive
same,outcome,[5],inactive
same,outcome,[7],inactive
CCOC(=O)Cc1cccc(-c2cc(CCCCCCc3ccc(O[C@H]4O[C@H](COC(C)=O)[C@@H](OC(C)=O)[C@H](OC(C)=O)[C@@H]4OC(C)=O)c(-c4cccc(CC(=O)OCC)c4)c3)ccc2O[C@H]2O[C@H](COC(C)=O)[C@@H](OC(C)=O)[C@H](OC(C)=O)[C@@H]2OC(C)=O)c1,outcome,[1],inactive
same,outcome,[2],inactive
same,outcome,[3],inactive
same,outcome,[4],inactive
same,outcome,[6],inactive
C[C@@]12C(=O)OC(=O)[C@]1(C)C1CCC2O1,outcome,[1],inactive
same,AC50,[2],0.446 µM (active)
same,outcome,[3],inactive
same,outcome,[5],inactive
same,outcome,[7],inactive
same,AC50,[6],2.91 µM (active)
NS(=O)(=O)c1cc(Cl)c(Cl)c(S(N)(=O)=O)c1,outcome,[1],inactive
same,outcome,[2],inactive
same,outcome,[3],inactive
same,outcome,[5],inactive
same,outcome,[7],inactive
N.N.O=C([O-])C1(C(=O)[O-])CCC1.[Pt+4],outcome,[1],inactive
same,outcome,[2],inactive
same,outcome,[3],inactive
same,outcome,[5],inactive
same,outcome,[7],inactive
Oc1ccc(C2(c3ccc(O)cc3)CC3CC2C2CCCC32)cc1 (configuration not stated),AC50,[1],64.1 µM (active)
same,AC50,[2],82.8 µM (active)
same,outcome,[3],inactive
same,AC50,[4],55.4 µM (active)
same,AC50,[6],83.1 µM (active)
CCC(=O)OC,outcome,[1],inactive
same,AC50,[2],82.7 µM (active)
same,outcome,[3],inactive
same,outcome,[5],inactive
same,outcome,[7],inactive
same,outcome,[6],inactive
Cc1cc(=O)oc2cc(O)cc(O)c12,outcome,[1],inactive
same,outcome,[2],inactive
same,outcome,[3],inactive
same,outcome,[5],inactive
same,outcome,[7],inactive
same,AC50,[6],41.7 µM (active)
CCCN(CCC)CCc1cccc2c1CC(=O)N2,outcome,[1],inactive
same,outcome,[2],inactive
same,outcome,[3],inactive
same,outcome,[5],inactive
same,outcome,[7],inactive
CO[C@H]1C[C@H](O[C@H]2[C@H](C)[C@@H](O[C@@H]3O[C@H](C)C[C@H](N(C)C)[C@H]3O)[C@@H](C)C[C@]3(CO3)C(=O)[C@H](C)[C@@H](O)[C@@H](C)[C@@H](C)OC(=O)[C@@H]2C)O[C@@H](C)[C@@H]1O,outcome,[1],inactive
same,outcome,[2],inactive
same,outcome,[3],inactive
same,outcome,[5],inactive
same,outcome,[7],inactive
CC(=O)O[C@@H]1C(=O)O[C@@H]2[C@H]1OC(=O)[C@@H]2OC(C)=O,outcome,[1],inactive
same,outcome,[2],inactive
same,outcome,[3],inactive
same,AC50,[5],36.7 µM (active)
same,outcome,[7],inactive
same,outcome,[6],inactive
CC(=O)OC[C@H]1O[C@@H](n2ncc(=O)[nH]c2=O)[C@H](OC(C)=O)[C@@H]1OC(C)=O,outcome,[1],inactive
same,AC50,[2],2.04 µM (active)
same,AC50,[3],3.15 µM (active)
same,AC50,[5],2.02 µM (active)
same,outcome,[7],inactive
same,AC50,[6],2.61 µM (active)
